Results: PubChem BioAssay (NCATS)
Results filed as inconclusive are left out. Entries that show only a call come without a potency. The source made the active and inactive calls. Calls follow the shape of the dose curve; as a rule, active = well fitted curve in the direction sought with a large enough effect; inconclusive = small, poorly fitted or top-dose-only effect, or another doubt; inactive = no such curve, though single readings can be large; an effect the other way counts as inactive or inconclusive.

target: Voltage-gated inwardly rectifying potassium channel KCNH2 (Homo sapiens) (UniProt Q12809); test: qHTS Assay for Small Molecule Inhibitors of the Human hERG Channel Activity (AID 588834); settings: U2OS BacMam hERG, FluxOR thallium flux fluorescence; series mostly up to 46.1 µM;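 also: top concentration of the series differs between compounds; lower thallium flux fluorescence means stronger hERG block; nearly all actives have a fitted effect of over 50% in size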
Method in brief: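 Homogeneous FluxOR thallium flux assay using hERG-expressing U2OS cells (BacMam). Compound treatment about 10 minutes preceded stimulation; reduced fluorescence taken as channel block.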

Sequence of Voltage-gated inwardly rectifying potassium channel KCNH2 (Homo sapiens) (Q12809 whole entry, looked up): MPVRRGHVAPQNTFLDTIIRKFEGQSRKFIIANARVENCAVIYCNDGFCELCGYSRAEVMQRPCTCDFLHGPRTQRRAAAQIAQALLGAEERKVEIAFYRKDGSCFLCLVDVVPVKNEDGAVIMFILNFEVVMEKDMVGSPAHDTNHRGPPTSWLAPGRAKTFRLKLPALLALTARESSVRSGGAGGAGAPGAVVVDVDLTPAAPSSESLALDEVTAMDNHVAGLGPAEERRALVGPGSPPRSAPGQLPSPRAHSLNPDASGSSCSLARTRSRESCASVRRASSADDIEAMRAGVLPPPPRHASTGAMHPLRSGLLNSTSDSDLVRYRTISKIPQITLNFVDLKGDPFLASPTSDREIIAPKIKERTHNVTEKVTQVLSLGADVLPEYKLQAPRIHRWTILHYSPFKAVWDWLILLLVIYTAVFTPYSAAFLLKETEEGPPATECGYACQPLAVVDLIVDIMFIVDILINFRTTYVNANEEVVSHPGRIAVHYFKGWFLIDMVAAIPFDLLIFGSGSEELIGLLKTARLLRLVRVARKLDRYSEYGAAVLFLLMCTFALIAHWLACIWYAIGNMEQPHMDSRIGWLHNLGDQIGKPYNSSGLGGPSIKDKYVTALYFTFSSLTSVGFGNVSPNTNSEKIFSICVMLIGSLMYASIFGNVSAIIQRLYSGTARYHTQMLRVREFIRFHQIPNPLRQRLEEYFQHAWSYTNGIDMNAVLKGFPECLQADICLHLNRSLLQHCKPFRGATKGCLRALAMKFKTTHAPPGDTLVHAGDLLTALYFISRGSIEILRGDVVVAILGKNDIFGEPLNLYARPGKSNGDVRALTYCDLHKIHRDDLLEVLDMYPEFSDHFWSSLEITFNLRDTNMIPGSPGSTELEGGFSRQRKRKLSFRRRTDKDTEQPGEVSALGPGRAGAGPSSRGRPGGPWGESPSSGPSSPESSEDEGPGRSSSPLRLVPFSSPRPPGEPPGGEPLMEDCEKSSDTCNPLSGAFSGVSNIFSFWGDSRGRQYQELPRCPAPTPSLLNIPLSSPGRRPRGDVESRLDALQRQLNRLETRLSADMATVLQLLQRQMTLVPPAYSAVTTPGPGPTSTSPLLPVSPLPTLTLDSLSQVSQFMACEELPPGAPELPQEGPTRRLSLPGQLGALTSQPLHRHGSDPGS

SMILES	Potency
O=C1Cc2c([nH]c3ccc(Br)cc23)-c2ccccc2N1	inactive
NC(C(=O)N[C@@H]1C(=O)N2C(C(=O)O)=C(Cl)CS[C@H]12)c1ccccc1 (some centres undefined)	inactive
O=C(O)c1ccccc1Nc1cccc(OCc2ccc3ccccc3n2)c1	inactive
Cc1cccc(C2CN(C)CCc3c2cc(O)c(O)c3Cl)c1 (centres undefined)	inactive
Cc1ccc2c(c1)C(N1CCN(C)CC1)=Nc1cccnc1N2	inactive
O=c1[nH]ccc2c(O)cccc12	inactive
O=C(O)/C(=C/c1c(C(=O)O)[nH]c2cc(Cl)cc(Cl)c12)c1ccccc1	inactive
Cc1nc2c(OCc3ccccc3)cccn2c1CC#N	inactive
N[C@H](C(=O)O)c1cc(O)cc(O)c1	inactive
CC1=C(C(=O)O)N2C(=O)[C@@H](NC(=O)C(N)C3=CCC=CC3)[C@H]2SC1 (some centres undefined)	inactive
COc1cc(/C=C(\C#N)C(=O)c2ccc(O)c(O)c2)cc(I)c1O	inactive
NC1CCN(O)C1=O (centres undefined)	inactive
NC1CONC1=O (centres undefined)	inactive
Oc1cc(O)c2c(c1)O[C@H](c1ccc(O)c(O)c1)[C@@H](O)C2	inactive
O=C(O)Cc1ccc(O)c(O)c1	inactive
N[C@@H](Cc1c[nH]c2ccccc12)C(=O)O	inactive

target: Luciferin 4-monooxygenase (Photinus pyralis) (UniProt P08659); test: Biochemical firefly luciferase enzyme assay for NPC (AID 624030);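 also: purified P. pyralis luciferase at 10 nM with luciferin and ATP substrate; nearly all actives have a fitted effect of over 70% in size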; settings: purified P. pyralis luciferase, luminescence, 5 min; series mostly up to 58.6 µM
Method in brief: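 Direct inhibition of firefly luciferase enzyme (10 nM final, 50 mM Tris Acetate) assessed by luminescence within 5 minutes. Percent activity scaled between DMSO and PTC124 positive control, with concentration-effect curves classified by fit quality and response.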

Sequence of Luciferin 4-monooxygenase (Photinus pyralis) (P08659 whole entry, looked up): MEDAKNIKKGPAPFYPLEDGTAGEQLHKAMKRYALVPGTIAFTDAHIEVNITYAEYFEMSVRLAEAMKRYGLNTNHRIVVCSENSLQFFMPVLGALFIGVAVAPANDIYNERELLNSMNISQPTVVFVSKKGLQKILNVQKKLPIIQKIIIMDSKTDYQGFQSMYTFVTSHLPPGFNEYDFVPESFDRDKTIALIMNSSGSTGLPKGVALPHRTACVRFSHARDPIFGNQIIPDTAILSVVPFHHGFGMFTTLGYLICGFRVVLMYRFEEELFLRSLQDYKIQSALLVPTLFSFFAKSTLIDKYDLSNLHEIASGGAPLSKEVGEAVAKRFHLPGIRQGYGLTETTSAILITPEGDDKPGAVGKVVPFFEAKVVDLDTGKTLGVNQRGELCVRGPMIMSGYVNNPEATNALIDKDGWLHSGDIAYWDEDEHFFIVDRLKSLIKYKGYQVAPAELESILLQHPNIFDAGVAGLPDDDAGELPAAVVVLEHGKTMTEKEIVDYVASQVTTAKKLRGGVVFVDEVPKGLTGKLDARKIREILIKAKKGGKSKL

SMILES	outcome
c1ccc(C2CN3CCSC3=N2)cc1 (centres undefined)	inactive
CCCCCCCCCCCCCCC[C@H](O)[C@H](N)CO	inactive
CCCCCCCCCCCCCCCCCCOC[C@H](COP(=O)([O-])OCC[N+](C)(C)C)OC	inactive
CC(O)C(O)[C@H]1CNc2nc(N)[nH]c(=O)c2N1 (some centres undefined)	inactive

test system: not listed separately; test: S16 Schwann cell viability assay (CellTiter-Glo assay) (AID 624031); settings: S16 rat Schwann cells viability, 24 h; series mostly up to 57.5 µM;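 also: cellular ATP luminescence as a viability measure; nearly all actives have a fitted effect of over 70% in size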
Method in brief: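 Native S16 rat Schwann cells, 500-750 cells/well in DMEM with 10% FBS, dosed with compound after overnight culture and incubated 24h at 37 degree Celsius/5% CO2. Viability by CellTiter-Glo luminescence; % activity normalized to no-cell wells and DMSO-treated cells.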

SMILES	outcome
c1ccc(C2CN3CCSC3=N2)cc1 (centres undefined)	inactive
CC(C)NC[C@H](O)COc1ccc(CC(N)=O)cc1	inactive
CCCCCCCCCCCCCCCCCCOC[C@H](COP(=O)([O-])OCC[N+](C)(C)C)OC	inactive
CC(O)C(O)[C@H]1CNc2nc(N)[nH]c(=O)c2N1 (some centres undefined)	inactive

test system: not listed separately; test: S16 Schwann cell PMP22 intronic element firefly luciferase assay (AID 624032); settings: S16 rat Schwann cells, PMP22 element FLuc, 24 h; series mostly up to 57.5 µM; also: nearly all actives have a fitted effect of over 30% in size
Method in brief: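 Luciferase reporter of PMP22 intronic-element expression in stably transfected S16 rat Schwann cells, read by ONE-Glo luminescence after 24 h compound exposure at 37 C. Activity scaled between DMSO (0%) and positive-control PTC124; concentration-effect curves quality-classified.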

SMILES	outcome
c1ccc(C2CN3CCSC3=N2)cc1 (centres undefined)	inactive
CCCCCCCCCCCCCCC[C@H](O)[C@H](N)CO	inactive
CC(C)NC[C@H](O)COc1ccc(CC(N)=O)cc1	inactive
CCCCCCCCCCCCCCCCCCOC[C@H](COP(=O)([O-])OCC[N+](C)(C)C)OC	inactive
CC(O)C(O)[C@H]1CNc2nc(N)[nH]c(=O)c2N1 (some centres undefined)	inactive
